KB-3-1 cytotox: kills parental KB-3-1 adenocarcinoma cells; KB-3-1 viability, CellTiter-Glo ATP luminescence, 72 h; Potency, µM (highest dose often 46.1 µM), most hits filed as cytotoxic; 400,000 tested, 1.4% active; AID 1347075; note: % is set by controls: 0 for no effect and ±100 for the full control effect; nearly all actives have a fitted effect of over 60% in size
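Here the drug-naive KB-3-1 line serves as comparator for MDR sub-line selectivity; cells received compound titrations, 72 h at 37 °C, then CellTiter-Glo readout.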
12-LOX inh: inhibitors of human 12S-lipoxygenase ALOX12. Potency, µM (doses to about 108 µM), inactives show top-dose activity change, negative = inhibition, actives largely listed as inhibitors. purified 12hLO, xylenol orange hydroperoxide absorbance. 580,000 tested, 1.1% active; note: % is set by controls: 0 for no effect and ±100 for the full control effect
Target sequence (P18054 whole entry, looked up): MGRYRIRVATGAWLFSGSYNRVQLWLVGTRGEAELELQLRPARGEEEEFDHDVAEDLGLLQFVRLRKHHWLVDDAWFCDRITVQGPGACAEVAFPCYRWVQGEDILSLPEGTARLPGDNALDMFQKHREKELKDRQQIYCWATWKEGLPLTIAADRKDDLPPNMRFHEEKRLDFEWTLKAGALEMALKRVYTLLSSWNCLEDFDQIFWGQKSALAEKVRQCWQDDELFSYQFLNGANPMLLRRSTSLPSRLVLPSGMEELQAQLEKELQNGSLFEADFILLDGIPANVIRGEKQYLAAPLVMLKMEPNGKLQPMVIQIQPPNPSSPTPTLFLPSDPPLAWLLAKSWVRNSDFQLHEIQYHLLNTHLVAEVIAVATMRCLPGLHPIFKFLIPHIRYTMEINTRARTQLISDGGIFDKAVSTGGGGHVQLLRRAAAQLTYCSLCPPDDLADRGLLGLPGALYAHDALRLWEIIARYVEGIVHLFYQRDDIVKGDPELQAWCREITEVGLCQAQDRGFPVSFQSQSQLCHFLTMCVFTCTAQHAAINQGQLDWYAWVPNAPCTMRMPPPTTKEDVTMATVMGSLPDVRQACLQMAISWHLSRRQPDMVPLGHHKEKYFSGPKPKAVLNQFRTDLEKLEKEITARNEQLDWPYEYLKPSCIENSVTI
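Purified human 12hLO at 150 nM in 25 mM Hepes, 0.01% Triton X-100, pH 7.0, preincubated 15 min at room temperature with compound. Reaction started with 40 uM arachidonic acid, 30 min at room temperature. Hydroperoxide measured by Fe-xylenol orange, 573/405 nm absorbance ratio.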
MCF10A rerep: induces DNA re-replication in MCF 10a normal breast cells. Potency, µM (top dose mostly 46.1 µM), without a hit: top-dose activity, positive = re-replication, hits mostly activators. MCF 10A DNA re-replication, Hoechst nuclear intensity, 48 h. 350,000 tested, 2.9% active; note: % of control where 0% means no effect; nearly all actives have a fitted effect of over 50% in size
KB-V1 cytotox: KB-V1 MDR subline cytotoxicity; KB-V1 MDR cells viability, CellTiter-Glo, 72 h; Potency, µM (series often up to 46.1 µM), hits mostly cytotoxic; 400,000 tested, 3.4% active; AID 1347076; note: % is set by controls: 0 for no effect and ±100 for the full control effect; nearly all actives have a fitted effect of over 60% in size
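Cytotoxicity via CellTiter-Glo luminescence after 72 h compound exposure at 37 degrees C. Cells: drug-selected KB-V1 line, DMEM phenol-red free plus 10% FBS. Compounds tested at multiple concentrations; normalized data fitted to concentration-effect curves.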
SW480 rereplic: inducers of DNA re-replication in SW480 colon cancer cells; Potency, µM (titrated, usually from 46.1 µM), for inactives: at the highest dose re-replication activation, usual class: activators; AID 624297; SW480 DNA re-replication, Hoechst DNA content imaging, 48 h; 340,000 tested, 1.8% active; note: % of control where 0% means no effect; nearly all actives have a fitted effect of over 55% in size
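First, 250 cells per well were seeded. Next, compound or vehicle (23 nL) was pinned in, plates sat 48 hr at 37 C. Finally Hoechst was added for 40 min before fluorescence scanning.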
PINK1 modulator: changes PINK1 expression | PINK1 immunofluorescence, high-content cytometry, 24 h | Potency, µM (series often up to 76.6 µM), for the others: at the highest dose activation (PINK1 increase), hits mostly activators | 410,000 tested, 0.2% active; active = well fitted activation curve with a large enough effect; inconclusive = small, poorly fitted or top-dose-only effect; cell line not stated here; note: % of control where 0% means no effect; nearly all actives have a fitted effect of over 65% in size
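Fluorescence from anti-PINK1 antibody, together with nuclear and cell stains, was scanned on a laser-scanning cytometer. Before staining, stable-line cells were incubated 24 hours with compounds at 5 concentrations; primary antibody 12 h at 10 degrees C.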
Numbers without * were called inactive; i = inactive; ? = inconclusive; . = not tested or not shown; ! = a repeat was not active; [ ] = remark or other dose. Hits are enriched below; roughly 5.8% of the tested compounds scored in any of these assays. Unless noted, calls come from the whole dose curve; as a rule, active = well fitted curve in the direction sought with a large enough effect; inconclusive = small, poorly fitted or top-dose-only effect, or another doubt; inactive = no such curve, though single readings can be large; an effect the other way counts as inactive or inconclusive. Potency is the fitted concentration of half-maximal effect.

SMILES	KB-3-1 cytotox	12-LOX inh	MCF10A rerep	KB-V1 cytotox	SW480 rereplic	PINK1 modulator
COC(=O)c1sccc1NC(=O)CSc1ccc(Cl)cc1	i	0%	19%	23µM*	5%	2%
CN=c1sc(C(=O)Nc2ccccc2)c(C)n1C	i	?	-3%	i	-2%	3%
CCn1ncc(C2=NOC(C(=O)NCc3ccc(OC)cc3)C2)c1C (stereo unspecified)	?	13%	?	?	?	?
Cc1ccc(-n2c(C)cc(C(=O)CSc3n[nH]c(N)n3)c2C)cc1	21µM*	-26%	13%	i	-23%	4%[38.3 µM]
NC(c1csc(NC(=O)Nc2cccc(Cl)c2)n1)C1CCCCC1 (stereo unspecified)	?	?	.	i	.	-1%
N#CC1(NC(=O)CNc2ccc(F)cc2Cl)CCCC1	.	11%	.	.	.	.
Cc1[nH]nc(C(F)(F)F)c1N=NN1CCOCC1	?	-23%	3.7µM*	?	?	-1%
COc1ccc(/C=C2\C(=O)ON=C2c2ccccc2)cc1	i	?	?	?	?	-1%
CCOC(=O)CNC(c1ccccc1)c1cc(Br)ccc1NC(=O)CCN1CCOCC1 (stereo unspecified)	i	?	10µM*	?	107%	2%
COC(=O)Cn1cc(/C=C/c2cc[n+](C)cc2)c2ccccc21	i	?	-2%	?	-15%	8%
CNC(=O)c1cc[nH]c1C1CCCN(C(=O)CCc2nc3ccccc3[nH]2)C1 (stereo unspecified)	.	-4%	.	.	.	.
Cc1ccc2nc(-c3ccc(NS(=O)(=O)c4ccc(F)cc4)cc3)sc2c1	i	-23%	15µM*	i	?	7%
CCc1ccc(-c2cc(C(F)(F)F)on2)cc1S(=O)(=O)NCc1ccccc1	.	-16%	.	.	.	.
COCC(=O)N1CCC(Oc2ccc(C(=O)NCCCC3CCCC3)cc2)CC1	?	-2%	-9%	9.2µM*	-4%	0%
COc1ccc(CSc2ccc(-c3nc4ccccn4c3NCc3ccccc3)cc2OC)cc1	?	-13%	23µM*	?	?	-1%
COc1cccc(CN(C)Cc2c(O)ccc3ccccc23)c1	?	10µM*	?	i	-7%	-1%
CCC(C)c1ccc(S(=O)(=O)N2CCN(C(C)C(=O)NC3CCCC3)CC2)cc1 (stereo unspecified)	i	-9%	17%	5.8µM*	-1%	0%
CC(C)(C)NC(=O)c1cccc(NC(=O)CSc2ccc(Cl)cc2)c1	?	?	-3%	15µM*	-147%	-1%
CCn1c(SCC(=O)N/N=C/c2ccc(OC)c(OC)c2)nc2ccccc21	i	18%	18%	i	-4%	5%[38.3 µM]
O=C(CSc1nc(-c2ccc(F)cc2)[nH]c1-c1ccc(F)cc1)Nc1ccc2c(c1)OCCO2	?	2%	.	18µM*	.	?
Cc1ccc(C(=O)NC(C)c2ccc(C(F)(F)F)cc2)cn1 (stereo unspecified)	.	32%	.	.	.	.
CC(C)OC(=O)c1sc2nc(-c3ccccc3)ccc2c1N	i	0%	?	i	5.8µM*	12%[38.3 µM]
Cc1ccn2c(Nc3ccccc3C)c(-c3ccncc3)nc2c1	i	-26%	0%	23µM*!	?	1%
CCCCNC(=O)COC(=O)c1c2c(nc3ccccc13)/C(=C/c1cccs1)CC2	i	-17%	3.3µM*	?	5.2µM*	1%
Cc1nc(-c2cc(C#N)c(=O)[nH]c2C)cs1	?	?	-2%	4.6µM*	-6%	-1%
SMILES	KB-3-1 cytotox	12-LOX inh	MCF10A rerep	KB-V1 cytotox	SW480 rereplic	PINK1 modulator
CCCn1c(SCC(=O)N2c3ccccc3CCc3ccccc32)nc2c1c(=O)n(C)c(=O)n2C	i	0%	5%	4.1µM*	-2%	10%
CN=C(NC)NCc1ccc(C(=O)OC)cc1	.	25µM*	.	.	.	.
CC(C)(C)c1ccc(Oc2cccc(C3CC(=O)C(C4NCCc5ccccc54)C(=O)C3n3cncn3)c2)cc1 (stereo unspecified)	i	24%	?	i	2%	-1%
O=c1/c(=C\c2cccc(O)c2)sc2nc(-c3ccccc3)c(-c3ccccc3)n12	i	-18%	4.6µM*	i	-6%	1%
CC(=O)NC(Cc1ccc(F)cc1)C(=O)NC1CCN(c2ncccc2[N+](=O)[O-])CC1 (stereo unspecified)	i	439%	0.82µM*	i	-33%	2%
COc1cccc(C(CNC(=O)C2CCN(S(=O)(=O)c3ccc4ccccc4c3)CC2)N(C)C)c1 (stereo unspecified)	.	8%	.	.	.	.
COc1ccc(N=Cc2sc(O)c3ccccc23)cc1	i	?	?	i	?	4%
Cc1c(C(=O)Nc2ccncc2)sc2nc(-c3ccccc3)cn12	i	30%	?	i	0%	11%
O=C(Nc1ccc(OCC(F)(F)C(F)F)c(C(F)(F)F)c1)c1ccccc1O	?	-26%	12µM*	?	?	16µM*
CCSc1nnc(NC(=O)CSc2nccn2-c2cccc(C)c2)s1	i	-22%	-9%	16µM*	3%	0%
COc1ccccc1[C@@H]1C(c2ccccc2)=NN(c2ccc(Br)cc2)[C@H]1C(=O)N1CCOC1=O	i	?	3.3µM*	i	?	0%
CCOC(=O)c1[nH]c(C)c(C(=O)N2CCN(c3ccc(F)cc3)CC2)c1C	i	?	2%	?	-7%	0%[38.3 µM]
N#C/C(=C\c1ccc(OCc2ccccc2)cc1)c1ccccc1	.	5%	.	.	.	.
Cc1ccc2oc(C(=O)NCC(c3cccs3)N3CCOCC3)c(C)c2c1 (stereo unspecified)	.	-5%	.	.	.	.
O=C(Nc1cccc(O)c1)C1CC(c2cccc(Br)c2)=NO1 (stereo unspecified)	i	0%	-1%	i	5%	1%
O=C(O)c1cccc(N/N=C/c2cc(Br)cc(Br)c2O)c1	i	45µM*	2%	i	.	4%
Cc1cc(OC2CCCCC2)nc(-c2ccccc2O)n1	i	-4%	21µM*	i	10%	12%
C#CCOCCOCCOCCNc1nc(N2CCN(C(=O)CCCCCCCCCCNC(=O)[C@H]([C@@H](C)CC)n3cc(CCCCCN)nn3)CC2)nc(N2CCN(C(=O)CCCCCCCCCCNC(=O)[C@H](CO)n3cc(CCCCCN)nn3)CC2)n1	?	.	3%	i	-4%	0%
COc1ccc2[nH]cc(C(C(=O)O)N3CCN(C(=O)OC(C)(C)C)CC3)c2c1 (stereo unspecified)	.	-3%	.	.	.	.

Screening data deposited in PubChem BioAssay by National Center for Advancing Translational Sciences (NCATS).
